The supplement of paper PMC10338343
± gives the standard deviation.

tested on: MILI (PIWIL2) piRISC loaded with L1MC piRNA (26 nt); test: pre-steady-state target cleavage rate (min^-1); guide: L1MC piRNA 5'p-UAACUAAAUACUAUGCAAGCUGUAGG; higher = faster piRNA-guided slicing of the target; conditions: auxiliary factor: 500 nM mouse GTSF1;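 further: 1 nM active piRISC with 0.1 nM target library at 33 °C single turnover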
In short: (§1)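 A transcribed, DNA-blocked target RNA library […] was incubated at 33 °C for 0–8 or 0–960 min with 1 nM active affinity-purified piRISC carrying one synthetic guide, in HEPES–potassium acetate buffer with or without 500 nM GTSF1 partner protein. Uncleaved targets were then sequenced and normalised to depth and to weakly complementary targets. Data from three trials were pooled, with k3 capped at 0.0001 min^-1, and a burst-and-steady-state fit yielded the pre-steady-state cleavage rate.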

| Sequence | pre-steady-state target cleavage rate |
| --- | --- |
| UCCUGGAUGUCGAUGCAUAGUCAUUUAGUUA | 0.00452 ± 0.004 |
| UCCUCCUACAGCUUCGUUAGUAUUUAGAAA | 0.0202 ± 0.0065 |
| UCCUGGAUGUCGAUGCAUAGUAUUCAGUUA | 0.0263 ± 0.0083 |
| UCCUGCUACAGCUUGCAAUCUAUUUUCAAA | 0.00419 ± 0.0036 |
| UCCUGGAUGUCGUAGCAUAGUAUUUUGUUA | 0.0314 ± 0.01 |
| UCCUCCUACAGGAAGCAUAGUAUUUACAAA | 0.0698 ± 0.014 |
| UCCUGCUACAGCUUGCAUAGAAUUUUCAAA | 0.0169 ± 0.0066 |
| UCCUGGAUGAGCUUGCAUAGUAAUUAGAAA | 0.00737 ± 0.0053 |

tested on: EfPiwi piRISC loaded with L1MC piRNA (26 nt); test: pre-steady-state target cleavage rate (min^-1); auxiliary factor: none (no Gtsf1); guide: L1MC piRNA 5'p-UAACUAAAUACUAUGCAAGCUGUAGG; MIWI and MILI are mouse PIWI proteins and EfPiwi is from a freshwater sponge; tags in brackets are library labels; higher = faster piRNA-guided slicing of the target; conditions: not given
In short: as §1

| Sequence | pre-steady-state target cleavage rate |
| --- | --- |
| UCCUGGAUGUCGAACGAAGUAUUUAGUUA | < 0.0001 |
| UCCUGCUACAGCUUCGUUAGUAUUUUCAAA | < 0.0001 |
| UCCUGGAUGUCGAUGCAUAGUCAUUUAGUUA | < 0.0001 |
| UCCUGGAACAGCUUCCAUAGUAUUAAGUUA | < 0.0001 |
| UCCUGCUACAGCUUGCAUACAUUUUAGUAA | < 0.0001 |
| UCCUGGAUGUCGUUGCAUAGUAUUUAUUA | < 0.0001 |
| UCCUCCUACAGCUUCGUUAGUAUUUAGAAA | < 0.0001 |
| UCCUGGAUGUCGAUGCAUAGUAUUCAGUUA | < 0.0001 |
| UCCUGGAUGUCGAUGCAUUGUAUUAAGUUA | < 0.0001 |
| UCCUGCUACAGCUUGCAAUCUAUUUUCAAA | < 0.0001 |
| UCCUGGAUGUCGAUGGAUAGAAUUUAGUUA | < 0.0001 |
| UCCUGGAUGUCGAACGUAAGUAUUUAUUA | < 0.0001 |
| UCCUGGAUGUCGUAGCAUAGUAUUUUGUUA | < 0.0001 |
| UCCUGGAUGUCGAUCCAUAGUAAUUAGUUA | < 0.0001 |
| UCCUCCUACAGGAAGCAUAGUAUUUACAAA | < 0.0001 |
| UCCUGGAUGUCGAACGUUAAUAUUUAGUUA | < 0.0001 |
| UCCUGCUACAGCUUGCAUAGAAUUUUCAAA | < 0.0001 |
| UCCUGGAUGUCGUUGCAUAGUAUUUUCAAA [g6:g18:cont:t1A] | < 0.0001 |
| UCCUGGAUGUCGAACGUAUCUAUCUUAGUUA | < 0.0001 |
| UCCUGGAUGUCGAACGUAUCUAUUUGGUUA | < 0.0001 |

| Sequence | pre-steady-state target cleavage rate |
| --- | --- |
| UCCUGGAUGUCGAAGGAUAGUAUUUUGUUA | < 0.0001 |
| UCCUGGAUGUCGAACGUAUCUAUUUAAUUA | < 0.0001 |
| UCCUGGAUGUCCUUCCAUAGUAAUUAGUUA | < 0.0001 |
| UCCUGGAUGUCGAACGUUAGUUUUUUGUUA | < 0.0001 |
| UCCUGGAUGAGCUUGCAUAGUAUUAUAGUUA | 0.0249 ± 0.011 |
| UCCUGGAUGUCGAUGCAUUGAAUUUAGUUA | < 0.0001 |
| UCCUGGAUGUCGAACGUAUGUUAUUAGUUA | < 0.0001 |
| UCCUGGAUCAGCUUGGAUAGUAUUUACAAA | < 0.0001 |
| UCCUGGAUCAGCUUCGUUAGUAUUUUCAAA | < 0.0001 |
| UCCUGGAUGUCGAACGAUACUAUUUAGAUA | < 0.0001 |
| UCCUGGAUGUCGAAGCAAAGUAUUUACUUA | < 0.0001 |
| UCCUGGAUGUCGAAGCAUAGUAUAUACUUA | < 0.0001 |
| UCCUGGAUGUCGAACGAUAUAUUUAGUUA | < 0.0001 |
| UCCUGGAUGUCGAACGUUCGUAUUUAGUUA | < 0.0001 |
| UCCUGGAUGUCGUUGCAUAGUAUUUAGCUA | < 0.0001 |
| UCCUGGAUGAGCUUGCAUAGAUUUUAGUAA | < 0.0001 |
| UCCUGGAUGUCGAUGCAUCAGUAUUUAGUUA | < 0.0001 |
| UCCUGGAUGUCGAACGAUAGUAUUUGGUUA | < 0.0001 |
| UCCUGGAUGAGCUUGCAUAGUAAUUAGAAA | < 0.0001 |
| UCCUGGAUGUCGAUGCAUAGGAUUUAGUUA | < 0.0001 |
